Among the data in PubChem BioAssay AID1362 (SRMLSC, 2008) are inhibition values, retold here.

Screen size: about 190,000 compounds; about 4,000 (2.1%) were called active. Cut-off read from the data, not from the text of the source: active = inhibition above about 58%; inactive = the rest, inconclusive results apart; tested in S. cerevisiae. The entries come from a sample that favours actives as a whole.

This experiment can be described thus: growth inhibition of WT strain, primary screen, mitochondrial fusion inhibitor project, WT and mutant strains, chemical genetic (AID 1362). The conditions noted are these: mitochondrial fusion phenotypic screen, at 10 µM.
Setting [1] is: WT strain, growth inhibition, stronger effect = higher value.

`CCCNC(=O)CN(Cc1ccccc1F)S(=O)(=O)c1ccc(C)cc1`: the inhibition (in general, the drop in the measured response relative to a control, in per cent) under setting [1] was -13.2% (inactive) and the inhibition (mutant strain inhibition) was determined as -40.4%.

Turning to `O=C(NNS(=O)(=O)c1ccc(F)cc1)c1cnccn1`, the inhibition under setting [1] is -14.2% (inactive) and the inhibition (mutant strain inhibition) worked out at 8.1%.

Turning to `Cc1cccc(N=C2NN=C(c3c[nH]c4ccccc34)CS2)c1`, the inhibition reads like this: under setting [1], 13.8% (inactive); (mutant strain inhibition) -10.5%.

On to `O=c1c2ccccc2[nH]c(=S)n1CCN1CCC(=C(c2ccc(F)cc2)c2ccc(F)cc2)CC1`, for which the inhibition was 77.9% (active) under setting [1] and 62.2% (mutant strain inhibition).

Turning to `Cn1c(SCC(=O)Nc2ccc(Br)cc2F)nnc1-c1ccco1`, the inhibition is, setting by setting: under setting [1], -5.72% (inactive); (mutant strain inhibition) -9.59%.

As for `Cc1nc2ccccc2cc1OCc1ccc(F)cc1`, the inhibition is, setting by setting: under setting [1], -15.6% (inactive); (mutant strain inhibition) -4.03%.

For the compound `COC(=O)NC1(C(F)(F)F)NC(=O)N(C2CCCCC2)C1=O` (stereo not drawn), the inhibition is, setting by setting: under setting [1], 6.22% (inactive); (mutant strain inhibition) -5.73%.

For the compound `CCC(C(=O)Nc1ccc2c(c1)OCCO2)c1ccccc1` (stereo not drawn), the inhibition was -3.34% (inactive) under setting [1] and -11.8% (mutant strain inhibition).

With `c1ccc(Nc2nc(-c3ccncc3)cs2)nc1`, the inhibition is 23.8% (inactive) under setting [1] and 27.6% (mutant strain inhibition).

Consider `Cc1ccc(Nc2ccccc2N)cc1`, for which the inhibition under setting [1] is 48.4% (inactive) and the inhibition (mutant strain inhibition) was 33.4%.

On to `Cc1nnc(SCC(=O)NCc2ccccc2)s1`, for which the inhibition runs as follows: under setting [1], 9.71% (inactive); (mutant strain inhibition) 1.45%.

For the compound `COc1ccc(NC(=S)NCCNC(C)=O)cc1`, the inhibition was 3.42% (inactive) under setting [1] and 8.02% (mutant strain inhibition).

For `Cc1ccc(C(NC(=O)N2CCCC2)C(Cl)(Cl)Cl)cc1F` (stereo not drawn), the inhibition is, setting by setting: under setting [1], 10.1% (inactive); (mutant strain inhibition) 18.2%.

On to `CC/C(=N\NC(=S)NC(C)C)c1ccc(OC(F)F)cc1`, for which the inhibition is, setting by setting: under setting [1], 32% (inactive); (mutant strain inhibition) 43.5%.

With `Cc1cccc(-n2cc(CN3CCN(C(=O)c4ncn[nH]4)CC3)c(-c3cccc(F)c3)n2)c1`, the inhibition was 10.2% (inactive) under setting [1] and -17.8% (mutant strain inhibition).

For the compound `CCOC(=O)c1cc2cc(-c3c(C(=O)OCC)oc4cc(O)cc(O)c4c3=O)ccc2o1`, the inhibition is -4.08% (inactive) under setting [1] and -39.7% (mutant strain inhibition).

For the compound `COc1ccc(N(C(=O)c2cccnc2)S(=O)(=O)c2ccc3c(c2)n(C)c(=O)n3C)cc1`, the inhibition under setting [1] was -46.4% (inactive) and the inhibition (mutant strain inhibition) came out at -32.1%.

`O=C(Nc1ccccc1C(=O)O)c1cc(S(=O)(=O)N2CCCCC2)cs1`: the inhibition was 1.49% (inactive) under setting [1] and -6% (mutant strain inhibition).

Regarding `CC(=O)NC(Cc1ccccc1)C(=O)NC1CCN(c2ncccc2[N+](=O)[O-])CC1` (stereo not drawn), the inhibition was 6.05% (inactive) under setting [1] and 4.93% (mutant strain inhibition).

`O=C(Nc1ccccc1F)c1ccc(Cn2cc(Br)cn2)cc1`: the inhibition is 10.6% (inactive) under setting [1] and -0.75% (mutant strain inhibition).

Turning to `O=c1cc(N2CCCCC2)c(-c2ccccc2)nn1Cc1cccc(F)c1`, the inhibition under setting [1] is 87.9% (active) and the inhibition (mutant strain inhibition) is 46.3%.

As for `CC(=O)c1ccc(NC(=O)C(C)NCc2ccc(Cl)cc2)cc1` (stereo not drawn), the inhibition by setting is: under setting [1], 26.3% (inactive); (mutant strain inhibition) -21.6%.

As for `Cc1noc(COc2ccccc2OCC(O)CNC(C)(C)C)n1` (stereo not drawn), the inhibition reads like this: under setting [1], -1.99% (inactive); (mutant strain inhibition) -4.87%.

For `Cc1cccc(OCC(O)CN2CCN(CCN3C(=O)c4cccc5cccc(c45)C3=O)CC2)c1C` (stereo not drawn), the inhibition by setting is: under setting [1], 64.5% (active); (mutant strain inhibition) 57.3%.

`CC(C)CC(COCc1ccc(Cl)cc1)N1CCN(C(=O)c2ccc(C(F)(F)F)cc2)CCC1=O` (stereo not drawn): the inhibition under setting [1] is 35.7% (inactive) and the inhibition (mutant strain inhibition) was determined as 0.99%.

For the compound `COc1ccc2[nH]c(C)c(CCN(Cc3cccs3)C(=S)Nc3ccccc3OC)c2c1`, the inhibition was 10.9% (inactive) under setting [1] and 3.89% (mutant strain inhibition).

In the case of `COc1ccc(CNc2c(CO)cnc3c2cnn3C)cc1`, the inhibition under setting [1] was 4.76% (inactive) and the inhibition (mutant strain inhibition) was found to be 3.68%.

With `Cc1cccc(NC(=S)NCCc2ccc(F)cc2)c1C`, the inhibition was 74.7% (active) under setting [1] and 64.6% (mutant strain inhibition).

As to `COc1ccc(/C=C/C(=O)N2CCCC2)cc1OC`, the inhibition reads like this: under setting [1], -13.6% (inactive); (mutant strain inhibition) -0.71%.

For the compound `O=C(N/N=C/c1ccc([N+](=O)[O-])cc1)C(=O)N1CCCC1`, the inhibition is 11.1% (inactive) under setting [1] and 10.6% (mutant strain inhibition).

Consider `NS(=O)(=O)c1ccc(NC(=S)Nc2ccc(Br)c(Cl)c2)cc1`, for which the inhibition under setting [1] is 82.6% (active) and the inhibition (mutant strain inhibition) came out at 54.2%.

With `O=[N+]([O-])c1ccc2c(c1)C(N1CCOCC1)/C(=C/C1(O)CCCCC1)O2` (stereo not drawn), the inhibition is, setting by setting: under setting [1], -4.01% (inactive); (mutant strain inhibition) 0.41%.

Take `CSC(=S)N/N=C/c1c[nH]c2ccccc12`: the inhibition reads like this: under setting [1], 65.8% (active); (mutant strain inhibition) 13.3%.

As to `CC(C)C1Nc2c(C(=O)O)cccc2C(Nc2ccccc2C(=O)O)C1(C)C` (stereo not drawn), the inhibition is, setting by setting: under setting [1], -8.7% (inactive); (mutant strain inhibition) -3.34%.

On to `COc1cccc(N(Cc2nnc3n2CCCCC3)C(=O)Nc2ccccc2F)c1`, for which the inhibition is 9.35% (inactive) under setting [1] and 6.31% (mutant strain inhibition).

With `CCOC(=O)c1cnc2[nH]c3ccccc3n2c1=O`, the inhibition under setting [1] is 2.43% (inactive) and the inhibition (mutant strain inhibition) is -12.9%.

Take `CC(C)OCC(O)CN1CCN(C(c2ccccc2)c2ccccc2)CC1` (stereo not drawn): the inhibition is 11% (inactive) under setting [1] and 3.96% (mutant strain inhibition).

For the compound `CCOc1ccc(NC(=O)CCC(=O)n2nc(C)cc2C)cc1`, the inhibition under setting [1] was -6.72% (inactive) and the inhibition (mutant strain inhibition) is -6.56%.

Turning to `COc1cc(NC(=O)CN(C)S(=O)(=O)c2ccc3nc(C)sc3c2)cc(OC)c1`, the inhibition runs as follows: under setting [1], 5.19% (inactive); (mutant strain inhibition) 4.68%.

For the compound `COc1ccc(Br)cc1/C=N/NC(=O)c1cccc(S(=O)(=O)N2CCOCC2)c1`, the inhibition is, setting by setting: under setting [1], 1.71% (inactive); (mutant strain inhibition) -16.2%.

As for `Cc1ccc(CN(Cc2cccnc2)C(=S)Nc2cccc(Cl)c2C)cc1`, the inhibition reads like this: under setting [1], 73.9% (active); (mutant strain inhibition) 36.3%.

For `CCN(CC)S(=O)(=O)c1ccc(Cl)c(NC(=O)c2ccncc2)c1`, the inhibition was -7.6% (inactive) under setting [1] and -15.4% (mutant strain inhibition).

For `O=C(O)c1cccc(NC(=S)N/N=C/c2c[nH]c3ccccc23)c1`, the inhibition is -10.2% (inactive) under setting [1] and 4.36% (mutant strain inhibition).

For `CCCCCC(O)c1cccc(OCc2ccc3ccccc3n2)c1` (stereo not drawn), the inhibition reads like this: under setting [1], 77.5% (active); (mutant strain inhibition) 12.2%.

As for `COC(=O)Cc1ccc(N(Cc2ccccc2F)S(=O)(=O)c2ccc(Br)cc2)cc1`, the inhibition was 69.7% (active) under setting [1] and 64.6% (mutant strain inhibition).

As for `Cc1ccccc1C(=O)OC1OC(=O)C(Cl)=C1Nc1ccccc1` (stereo not drawn), the inhibition is, setting by setting: under setting [1], 31% (inactive); (mutant strain inhibition) 3.24%.

As for `Cc1c(NC(=S)NCc2ccc(F)cc2)cccc1[N+](=O)[O-]`, the inhibition reads like this: under setting [1], 5.62% (inactive); (mutant strain inhibition) 3.03%.

On to `O=C(O)CCC(=O)N(Cc1ccco1)c1nc(-c2ccccc2)cs1`, for which the inhibition by setting is: under setting [1], -21.3% (inactive); (mutant strain inhibition) 4.1%.

As to `Cc1cc2ncn(CCCCOc3ccccc3)c2cc1C`, the inhibition under setting [1] was 62.5% (active) and the inhibition (mutant strain inhibition) was 44.6%.

As for `CCOC(=O)c1c(C2CC2)csc1NC(=O)CSCc1c(C)noc1C`, the inhibition under setting [1] is -0.08% (inactive) and the inhibition (mutant strain inhibition) was determined as 6.46%.

On to `COc1ccccc1CSc1nc2ccccc2[nH]1`, for which the inhibition is, setting by setting: under setting [1], -4.85% (inactive); (mutant strain inhibition) -2.06%.

Turning to `Cn1ccc(=NC=C(C#N)C#N)c2ccccc21`, the inhibition under setting [1] was -8.61% (inactive) and the inhibition (mutant strain inhibition) is 4.44%.

For the compound `CCn1ccnc1CN1CCCC(C(=O)c2ccc3c4c(cccc24)CC3)C1` (stereo not drawn), the inhibition reads like this: under setting [1], 42.3% (inactive); (mutant strain inhibition) 36.2%.

Turning to `CC(C)(C)NC(=O)CN1CCC(NC(=O)C23CC4CC(CC(C4)C2)C3)CC1`, the inhibition is -5.35% (inactive) under setting [1] and -4.48% (mutant strain inhibition).
